According to the supplement of paper PMC10037445:
Whole data set: some 2,900 compounds, median “NF-kB SEAP reporter activity, fold change vs agonist alone” near 0.99, cut for the highest 2% near 2.6. The sample as a whole holds a higher share of the highest values than the screen did.

Assays:
[1] = system: RAW-Dual; assay: NF-kB SEAP reporter activity, fold change vs agonist alone; cytotoxicity flag (confluency mask): not cytotoxic; higher = enhanced NF-kB activity
Procedure, shortened: (§1)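 Reporter activity is given as fold change relative to agonist-alone wells. To measure it, 50 nL of library stock was pin-tooled onto RAW-Dual macrophages (50,000 cells/well, DMEM, 384-well plates), a PRR agonist followed 1 h later, and cells stayed at 37 °C, 5% CO2. Twenty hours on, supernatant was assayed for IRF (QuantiLuc luminescence) and NF-κB (QuantiBlue, 620 nm absorbance), and wells under 70% of agonist-control IncuCyte confluency in both mask sets were marked cytotoxic.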

[2] = system: RAW-Dual; assay: NF-kB SEAP reporter activity, fold change vs agonist alone; higher = enhanced NF-kB activity
Procedure, shortened: as §1

[3] = system: RAW-Dual; assay: NF-kB SEAP reporter activity, fold change vs agonist alone; cytotoxicity flag (confluency mask): cytotoxic (confluency <70% of control); higher = enhanced NF-kB activity
Procedure, shortened: as §1

[4] = agonist: ODN 1826 (TLR9) 0.5 ug/mL
[5] = agonist: Pam2CSK4 (TLR2/6) 0.1 ug/mL
[6] = agonist: Pam3CSK4 (TLR2/1) 0.1 ug/mL
[7] = library stock concentration (final ~1000-fold dilution): 10 mM, cytotoxicity flag (confluency mask): not cytotoxic, agonist: Imiquimod (TLR7) […]
[8] = library stock concentration (final ~1000-fold dilution): 10 mM, cytotoxicity flag (confluency mask): not cytotoxic, agonist: MPLA (TLR4) […]
[9] = library stock concentration (final ~1000-fold dilution): 2 mM, cytotoxicity flag (confluency mask): not cytotoxic, agonist: Imiquimod (TLR7) […]
[10] = library stock concentration (final ~1000-fold dilution): 2 mM, cytotoxicity flag (confluency mask): not cytotoxic, agonist: MPLA (TLR4) […]

For Cc1n[nH]c2ccc(-c3cncc(OCC(N)Cc4ccccc4)c3)cc12 (stereo not given) (library stock concentration (final ~1000-fold dilution): 10 mM), the “NF-kB SEAP reporter activity” value ([1]; agonist: LPS (TLR4) 0.1 ug/mL) was 0.198, the “NF-kB SEAP reporter activity” value [1, 4] was 0.962 and the “NF-kB SEAP reporter activity” value [1, 5] was 0.447. The “NF-kB SEAP reporter activity” value [1, 6] was 1.01.

For Cc1n[nH]c2ccc(-c3cncc(OCC(N)Cc4ccccc4)c3)cc12 (stereo not given), the “NF-kB SEAP reporter activity” value [2, 7] was 0.904 and the “NF-kB SEAP reporter activity” value [2, 8] was 0.967.

With C=CC1(C)CC(OC(=O)CSCCN(CC)CC)C2(C)C(C)CCC3(CCC(=O)C32)C(C)C1O.O=C(O)/C=C/C(=O)O (stereo not given) (library stock concentration (final ~1000-fold dilution): 10 mM) the “NF-kB SEAP reporter activity” value ([1]; agonist: LPS (TLR4) 0.1 ug/mL) was 1.37, the “NF-kB SEAP reporter activity” value [1, 4] was 0.712 and the “NF-kB SEAP reporter activity” value [1, 5] was 0.821. For the same compound, the “NF-kB SEAP reporter activity” value [1, 6] was 0.841.

C=CC1(C)CC(OC(=O)CSCCN(CC)CC)C2(C)C(C)CCC3(CCC(=O)C32)C(C)C1O.O=C(O)/C=C/C(=O)O (stereo not given) was tested, and the “NF-kB SEAP reporter activity” value [2, 8] was 1.13.

In the case of O=C(/C=C/N1CC2CC1CN2c1ccccn1)c1ccccc1O (stereo not given), the “NF-kB SEAP reporter activity” value [2, 7] is reported as 0.829 and the “NF-kB SEAP reporter activity” value [2, 8] is reported as 1.03.

O=C(/C=C/N1CC2CC1CN2c1ccccn1)c1ccccc1O (stereo not given) (library stock concentration (final ~1000-fold dilution): 10 mM) was tested, and the “NF-kB SEAP reporter activity” value ([1]; agonist: LPS (TLR4) 0.1 ug/mL) was 1.01, the “NF-kB SEAP reporter activity” value [1, 4] was 0.735 and the “NF-kB SEAP reporter activity” value [1, 5] was 1.02. For the same compound, the “NF-kB SEAP reporter activity” value [1, 6] was 1.39.

In the case of COC(=O)C(CCSC)NC(=O)c1ccc(NCC(N)CS)cc1-c1ccccc1.Cl (stereo not given), the “NF-kB SEAP reporter activity” value [2, 7] is reported as 1.13 and the “NF-kB SEAP reporter activity” value [2, 8] is reported as 1.22.

With CCN(CC)CCCCC(NC(=O)C(CC(C)C)NC(=O)C(C)NC(=O)C(Cc1ccccc1)NC(=O)c1ccc(C(C)(C)C)cc1)C(=O)NC(CO)C(=O)OC (stereo not given) (library stock concentration (final ~1000-fold dilution): 10 mM) the “NF-kB SEAP reporter activity” value ([1]; agonist: LPS (TLR4) 0.1 ug/mL) was 0.99, the “NF-kB SEAP reporter activity” value [1, 4] was 0.888 and the “NF-kB SEAP reporter activity” value [1, 5] was 0.898. The “NF-kB SEAP reporter activity” value [1, 6] was 1.1.

COC(=O)C(CCSC)NC(=O)c1ccc(NCC(N)CS)cc1-c1ccccc1.Cl (stereo not given) (library stock concentration (final ~1000-fold dilution): 10 mM) was tested, and the “NF-kB SEAP reporter activity” value ([1]; agonist: LPS (TLR4) 0.1 ug/mL) was 1.38, the “NF-kB SEAP reporter activity” value [1, 4] was 1.56 and the “NF-kB SEAP reporter activity” value [1, 5] was 1.16. For the same compound, the “NF-kB SEAP reporter activity” value [1, 6] was 0.929.

In the case of COC(=O)C(CC(C)C)NC(=O)c1ccc(NCC(N)CS)cc1-c1cccc2ccccc12.O=C(O)C(F)(F)F (stereo not given) (library stock concentration (final ~1000-fold dilution): 10 mM), the “NF-kB SEAP reporter activity” value ([1]; agonist: LPS (TLR4) 0.1 ug/mL) is reported as 3.82, the “NF-kB SEAP reporter activity” value [1, 4] is reported as 2.38 and the “NF-kB SEAP reporter activity” value [1, 5] is reported as 1.5. The “NF-kB SEAP reporter activity” value [1, 6] was 2.19.

For COC(=O)C(CC(C)C)NC(=O)c1ccc(NCC(N)CS)cc1-c1cccc2ccccc12.O=C(O)C(F)(F)F (stereo not given), the “NF-kB SEAP reporter activity” value [2, 7] was 1.25 and the “NF-kB SEAP reporter activity” value [2, 8] was 2.31.

In the case of CCN(CC)CCCCC(NC(=O)C(CC(C)C)NC(=O)C(C)NC(=O)C(Cc1ccccc1)NC(=O)c1ccc(C(C)(C)C)cc1)C(=O)NC(CO)C(=O)OC (stereo not given), the “NF-kB SEAP reporter activity” value [2, 7] is reported as 1.08 and the “NF-kB SEAP reporter activity” value [2, 8] is reported as 0.945.

With C=C(C)C1CCC2(C(=O)OC3OC(COC4OC(CO)C(OC5OC(C)C(O)C(O)C5O)C(O)C4O)C(O)C(O)C3O)CCC3(C)C(CCC4C5(C)CCC(OC6OCC(O)C(O)C6OC6OC(C)C(O)C(O)C6O)C(C)(CO)C5CCC43C)C12 (stereo not given) (library stock concentration (final ~1000-fold dilution): 2 mM) the “NF-kB SEAP reporter activity” value ([1]; agonist: LPS (TLR4) 0.1 ug/mL) was 1, the “NF-kB SEAP reporter activity” value [1, 4] was 1.09 and the “NF-kB SEAP reporter activity” value [1, 5] was 1.17. The “NF-kB SEAP reporter activity” value [1, 6] was 1.16.

For C=C(C)C1CCC2(C(=O)OC3OC(COC4OC(CO)C(OC5OC(C)C(O)C(O)C5O)C(O)C4O)C(O)C(O)C3O)CCC3(C)C(CCC4C5(C)CCC(OC6OCC(O)C(O)C6OC6OC(C)C(O)C(O)C6O)C(C)(CO)C5CCC43C)C12 (stereo not given), the “NF-kB SEAP reporter activity” value [2, 9] was 0.946 and the “NF-kB SEAP reporter activity” value [2, 10] was 1.07.

In the case of Cn1cc(-c2cnn3c(N)c(Br)c(C4CCCNC4)nc23)cn1 (stereo not given), the “NF-kB SEAP reporter activity” value [2, 9] is reported as 1.09 and the “NF-kB SEAP reporter activity” value [2, 10] is reported as 1.35.

Cn1cc(-c2cnn3c(N)c(Br)c(C4CCCNC4)nc23)cn1 (stereo not given) (library stock concentration (final ~1000-fold dilution): 2 mM) was tested, and the “NF-kB SEAP reporter activity” value ([1]; agonist: LPS (TLR4) 0.1 ug/mL) was 1.31, the “NF-kB SEAP reporter activity” value [1, 4] was 1.04 and the “NF-kB SEAP reporter activity” value [1, 5] was 1.04. For the same compound, the “NF-kB SEAP reporter activity” value [1, 6] was 1.19.

With Nc1ccn(C2CCC(CO)O2)c(=O)n1 (stereo not given) (library stock concentration (final ~1000-fold dilution): 10 mM) the “NF-kB SEAP reporter activity” value ([1]; agonist: LPS (TLR4) 0.1 ug/mL) was 0.913, the “NF-kB SEAP reporter activity” value [1, 4] was 1 and the “NF-kB SEAP reporter activity” value [1, 5] was 0.95. For the same compound, the “NF-kB SEAP reporter activity” value [1, 6] was 1.15.

Nc1ccn(C2CCC(CO)O2)c(=O)n1 (stereo not given) was tested, and the “NF-kB SEAP reporter activity” value [2, 7] was 0.994 and the “NF-kB SEAP reporter activity” value [2, 8] was 0.981.

In the case of Cn1cc(-c2ccc(S(=O)(=O)n3ccc(/C=C/C(=O)Nc4ccccc4N)c3)cc2)cn1 (library stock concentration (final ~1000-fold dilution): 10 mM), the “NF-kB SEAP reporter activity” value ([3]; agonist: LPS (TLR4) 0.1 ug/mL) is reported as 4.11, the “NF-kB SEAP reporter activity” value [3, 4] is reported as 3.13 and the “NF-kB SEAP reporter activity” value [3, 5] is reported as 1.14. For the same compound, the “NF-kB SEAP reporter activity” value [3, 6] was 2.27.

In the case of Cn1cc(-c2ccc(S(=O)(=O)n3ccc(/C=C/C(=O)Nc4ccccc4N)c3)cc2)cn1, the “NF-kB SEAP reporter activity” value ([2]; library stock concentration (final ~1000-fold dilution): 10 mM, cytotoxicity flag (confluency mask): cytotoxic (confluency <70% of control), agonist: Imiquimod (TLR7) […]) is reported as 1.68 and the “NF-kB SEAP reporter activity” value ([2]; library stock concentration (final ~1000-fold dilution): 10 mM, cytotoxicity flag (confluency mask): cytotoxic (confluency <70% of control), agonist: MPLA (TLR4) […]) is reported as 2.37.

With Nc1cc(F)ccc1NC(=O)/C=C/c1cnn(C/C=C/c2ccccc2)c1 (library stock concentration (final ~1000-fold dilution): 10 mM) the “NF-kB SEAP reporter activity” value ([1]; agonist: LPS (TLR4) 0.1 ug/mL) was 0.995, the “NF-kB SEAP reporter activity” value [1, 4] was 1.12 and the “NF-kB SEAP reporter activity” value [1, 5] was 0.405. For the same compound, the “NF-kB SEAP reporter activity” value [1, 6] was 0.419.

For Nc1cc(F)ccc1NC(=O)/C=C/c1cnn(C/C=C/c2ccccc2)c1, the “NF-kB SEAP reporter activity” value [2, 7] was 1.14 and the “NF-kB SEAP reporter activity” value [2, 8] was 1.2.

With COc1cc(C(=O)O)ccc1O (library stock concentration (final ~1000-fold dilution): 10 mM) the “NF-kB SEAP reporter activity” value ([1]; agonist: LPS (TLR4) 0.1 ug/mL) was 1.06, the “NF-kB SEAP reporter activity” value [1, 4] was 1.12 and the “NF-kB SEAP reporter activity” value [1, 5] was 1.14. For the same compound, the “NF-kB SEAP reporter activity” value [1, 6] was 1.16.

COc1cc(C(=O)O)ccc1O was tested, and the “NF-kB SEAP reporter activity” value [2, 7] was 0.937 and the “NF-kB SEAP reporter activity” value [2, 8] was 1.02.

In the case of CCCCOc1nc(N)c2c(n1)N(Cc1cccc(CN3CCCC3)c1)CC(=O)N2 (library stock concentration (final ~1000-fold dilution): 1 mM), the “NF-kB SEAP reporter activity” value ([1]; agonist: LPS (TLR4) 0.1 ug/mL) is reported as 2.53, the “NF-kB SEAP reporter activity” value [1, 4] is reported as 1.13 and the “NF-kB SEAP reporter activity” value [1, 5] is reported as 1.17. The “NF-kB SEAP reporter activity” value [1, 6] was 1.25.
